Experimental data from the OligoGym collection.

biological target: LIN7C; assay: pooled miR-30 sensor sort-seq; sequence = guide strand; conditions: shRNA
Further: reference of the scale not given here.

Question: TAACCTTTCCTTGTGCGGCTTT was tested. Which sensor-assay potency score (higher = more potent) did it give?
Answer: 0.0216

Question: Which sensor-assay potency score (higher = more potent) does the source give for TTTTGGTAGCTCAACAACTCGA here?
Answer: -0.544

Question: Which sensor-assay potency score (higher = more potent) does the source give for TAGCGTTCGCTCTCACTTCAGG here?
Answer: -0.712

Question: With TTCACTTTGAAGGACTCTTTGC as the sequence, how does the sensor-assay potency score (higher = more potent) read?
Answer: -0.329

Question: Which sensor-assay potency score (higher = more potent) does the source give for TTTTCTTACAATCATTGGCATT here?
Answer: -1.46

Question: TCTATCAGCAATTCCACCTGGA was tested. Which sensor-assay potency score (higher = more potent) did it give?
Answer: 1.09

Question: TCTACAAATATCTCTCTCCAGC was tested. Which sensor-assay potency score (higher = more potent) did it give?
Answer: -1.02

Question: With TTTCTTCTAAGACTTTGGGTGT as the sequence, how does the sensor-assay potency score (higher = more potent) read?
Answer: -0.276

Question: TTGCTCTACAAATATCTCTCTC was tested. Which sensor-assay potency score (higher = more potent) did it give?
Answer: -0.491

Question: For TAATATTGAATCCAAGGCCCTC, which sensor-assay potency score (higher = more potent) is on record?
Answer: -0.834

biological target: LINGO4; assay: as above; conditions: shRNA

Question: Which sensor-assay potency score (higher = more potent) does the source give for TGAGGTGGTACAGTGCTTGGAA here?
Answer: 0.431

Question: For TTCCACCTGGATGACTTCCAGC, which sensor-assay potency score (higher = more potent) is on record?
Answer: -1.16

Question: TTGAGAGCTGGTTGTAGCTGAG was tested. Which sensor-assay potency score (higher = more potent) did it give?
Answer: -0.0336

Question: For TTATCTGCCACATCCAGGAGGT, which sensor-assay potency score (higher = more potent) is on record?
Answer: -0.12

Question: For ATCTAGGAAGAGAACAATCTGG, which sensor-assay potency score (higher = more potent) is on record?
Answer: -0.599

Question: How did the sensor-assay potency score (higher = more potent) turn out when TCTAGGACCCTTACTCTCCCAG was run?
Answer: -0.898

Question: Which sensor-assay potency score (higher = more potent) does the source give for TAGCTCCTGGAGCCGCACCAGG here?
Answer: -1.44

Question: TTGCCAGACAGCCTCAAGGTGA was tested. Which sensor-assay potency score (higher = more potent) did it give?
Answer: -1.39

Question: For TGTGATGTTTGACCCGACCTTT, which sensor-assay potency score (higher = more potent) is on record?
Answer: -0.94

Question: With ATATCCAGTTCTCTAAGCCTTA as the sequence, how does the sensor-assay potency score (higher = more potent) read?
Answer: -0.907

Question: For TAGCTGAGGTCCAATTCCTGGA, which sensor-assay potency score (higher = more potent) is on record?
Answer: -0.789

Question: TTTGACCCGACCTTTGCCCTTG was tested. Which sensor-assay potency score (higher = more potent) did it give?
Answer: -0.241
